# Measurements: PubChem BioAssay
# Records with an inconclusive call do not appear. Active and inactive are the calls of the source.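 The calls were made as follows, unless noted: active = percent response above a set limit, the screen-wide mean plus 3 SD (cut at about 130% in these data); inactive = the rest.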
# Assays:
# [1] = yeast TOR pathway RPL19A-GFP modulators, primary screen, cell-based, S. cerevisiae, multiplex flow cytometry (AID 1862; in the data active = percent of DMSO control GFP below about 86%;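 also: lower values mimic rapamycin by blocking the RPL19A rise seen in DMSO cells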); conditions: S. cerevisiae RPL19A-GFP strain, flow cytometry fluorescence, 3 h; at 10 µM; stronger effect = lower value
# [2] = modulators of MEP2-GFP levels in yeast, primary screen, S. cerevisiae, multiplex flow cytometry (AID 1867;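 active = GFP response, as percent of the DMSO control, above the screen-wide mean plus 3 SD, about 139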;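 also: median GFP channel fluorescence of barcode-gated MEP2-GFP cells measured by flow cytometry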); conditions: S. cerevisiae MEP2-GFP strain, 3 h, at 10 µM, stronger effect = higher value, 100% means same as DMSO wells
# [3] = modulators of CIT2-GFP expression in yeast, primary screen, S. cerevisiae, GFP fusion, multiplex flow cytometry (AID 1870); conditions: 3 h, at 10 µM, stronger effect = higher value;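 also: barcoded CIT2-GFP strain pooled with four other GFP strains with rapamycin as positive control; median GFP fluorescence per well over plate mean of DMSO wells so 100% = DMSO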
# [4] = modulators of LAP4-GFP expression in yeast, primary screen, S. cerevisiae, multiplex flow cytometry (AID 1873;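 active = GFP signal, as percent of the solvent control, above the screen mean plus 3 SD, about 149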); conditions: 3 h, at 10 µM, stronger effect = higher value
# [5] = modulators of AGP1-GFP expression in yeast TOR pathway, primary screen, cell-based, multiplex flow cytometry, S. cerevisiae (AID 1887;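 active = GFP signal above the screen-wide mean plus 3 SD, that is over about 124.5% of the solvent control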;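 also: AGP1-GFP fusion strain of S. cerevisiae within a five-strain barcoded multiplex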); conditions: 3 h, at 10 µM, stronger effect = higher value
# [6] = inhibitors of CD8+ T cell-vesicle binding, pilot screen, LFA-1/ICAM-1 modulator project, MLPCN validation set, flow cytometry (AID 2523;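 active = response below a set limit, under 55% cells CD8-positive and vesicle-bound, and CD8 cells' 90th-percentile brightness under 279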;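 as to vesicle binding response: mean PE anti-B7-1 fluorescence of CD8+ cells relative to row control; 100% = QL9-loaded vesicles with DMSO vehicle in the same plate row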); conditions: 2C mouse CD8+ T cells, at 7 µM, stronger effect = lower value; double positive events: measured here: CD8+/vesicle+ event percentage
# [7] = biological target: Integrin beta-1 (Homo sapiens) + Integrin alpha-4 (Homo sapiens) (UniProt P13612+P05556); experiment: inhibition of HUTS-21 binding to VLA-4, pilot screen, VLA-4 allosteric modulator project, U937 cells, HUTS-21 mAb, flow cytometry, validation set (AID 2674;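 active = inhibition above 50%, about 3 SD of the validation set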;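 also: antibody binding induced by the VLA-4 ligand LDV present at three times its Kd; 0% = LDV ligand with antibody and no compound and 100% = antibody without LDV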); conditions: HUTS-21 LIBS mAb binding, at 6.7 µM, stronger effect = higher value, binding induced by LDV ligand
# Sequence of Integrin beta-1 (Homo sapiens) + Integrin alpha-4 (Homo sapiens) (P05556 whole entry, looked up): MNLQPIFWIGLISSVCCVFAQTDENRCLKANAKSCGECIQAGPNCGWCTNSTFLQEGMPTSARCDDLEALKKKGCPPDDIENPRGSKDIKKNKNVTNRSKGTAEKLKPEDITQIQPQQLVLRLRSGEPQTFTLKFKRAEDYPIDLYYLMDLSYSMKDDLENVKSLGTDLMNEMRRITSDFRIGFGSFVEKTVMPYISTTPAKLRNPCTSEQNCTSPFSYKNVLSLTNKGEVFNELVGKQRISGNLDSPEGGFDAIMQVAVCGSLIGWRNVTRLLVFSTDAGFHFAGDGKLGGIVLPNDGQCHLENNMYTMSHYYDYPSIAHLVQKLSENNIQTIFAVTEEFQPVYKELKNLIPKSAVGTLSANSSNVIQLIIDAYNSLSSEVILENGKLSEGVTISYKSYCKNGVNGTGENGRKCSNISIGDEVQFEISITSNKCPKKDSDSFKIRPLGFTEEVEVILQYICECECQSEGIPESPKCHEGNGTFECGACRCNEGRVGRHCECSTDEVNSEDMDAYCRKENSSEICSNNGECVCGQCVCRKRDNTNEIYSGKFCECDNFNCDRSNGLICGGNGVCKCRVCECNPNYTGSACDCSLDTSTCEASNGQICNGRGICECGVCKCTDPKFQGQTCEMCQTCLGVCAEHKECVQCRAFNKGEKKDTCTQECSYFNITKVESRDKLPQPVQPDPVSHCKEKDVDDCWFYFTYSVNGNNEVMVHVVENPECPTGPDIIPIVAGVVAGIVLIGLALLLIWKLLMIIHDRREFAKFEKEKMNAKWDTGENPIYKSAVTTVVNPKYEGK
# Sequence of Integrin beta-1 (Homo sapiens) + Integrin alpha-4 (Homo sapiens) (P13612 whole entry, looked up): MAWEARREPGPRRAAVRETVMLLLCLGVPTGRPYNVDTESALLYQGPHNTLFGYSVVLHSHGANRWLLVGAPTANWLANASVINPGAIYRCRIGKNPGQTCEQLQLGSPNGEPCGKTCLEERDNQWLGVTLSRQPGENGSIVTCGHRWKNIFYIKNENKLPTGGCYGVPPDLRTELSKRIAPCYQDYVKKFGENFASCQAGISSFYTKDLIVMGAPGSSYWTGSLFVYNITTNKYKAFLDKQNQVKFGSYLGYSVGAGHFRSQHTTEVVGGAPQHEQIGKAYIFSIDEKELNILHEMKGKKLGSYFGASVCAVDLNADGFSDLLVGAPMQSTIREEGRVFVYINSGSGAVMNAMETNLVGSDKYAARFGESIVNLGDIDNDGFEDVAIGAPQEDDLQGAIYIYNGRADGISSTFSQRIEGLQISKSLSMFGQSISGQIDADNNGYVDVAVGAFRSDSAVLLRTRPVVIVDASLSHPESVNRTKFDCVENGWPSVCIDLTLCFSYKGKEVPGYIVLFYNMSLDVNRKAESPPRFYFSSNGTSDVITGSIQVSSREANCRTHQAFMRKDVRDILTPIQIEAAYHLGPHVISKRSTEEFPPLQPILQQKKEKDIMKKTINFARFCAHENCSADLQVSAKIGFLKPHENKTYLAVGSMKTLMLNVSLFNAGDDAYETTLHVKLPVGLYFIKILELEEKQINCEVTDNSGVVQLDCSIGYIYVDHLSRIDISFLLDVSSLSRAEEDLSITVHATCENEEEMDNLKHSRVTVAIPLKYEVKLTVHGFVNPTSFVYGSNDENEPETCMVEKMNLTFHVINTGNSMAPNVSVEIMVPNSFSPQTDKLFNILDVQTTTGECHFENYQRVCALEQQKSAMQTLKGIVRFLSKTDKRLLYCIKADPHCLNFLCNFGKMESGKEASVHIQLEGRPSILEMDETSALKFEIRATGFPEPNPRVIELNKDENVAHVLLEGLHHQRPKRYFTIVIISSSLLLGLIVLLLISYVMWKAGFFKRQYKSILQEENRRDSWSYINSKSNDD
# [8] = superoxide lowering in aged yeast cells, pilot screen, validation compound set (AID 2706;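 active = superoxide response below 65% of plate, a cut near 3 SD across the whole screen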;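 also: yeast exposed to compound for one week at 30 degrees C before staining; 100% = mean of all compound wells on the same plate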); conditions: S. cerevisiae aging, superoxide DHE fluorescence; at 10 µM; stronger effect = lower value
# [9] = biological target: Beta-adrenergic receptor kinase 1 (Homo sapiens) (UniProt P25098); experiment: GRK2 binders displacing RNA aptamer, biochemical, validation, human GRK2, bead flow cytometry (AID 488806;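 active = aptamer binding inhibition above 30%, about 3 SD of noise from non-fluorescent compounds; inactive = inhibition at or below 30%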); conditions: bead-bound GRK2, FAM-aptamer displacement, at 10 µM, stronger effect = higher value
# Sequence of Beta-adrenergic receptor kinase 1 (Homo sapiens) (P25098 whole entry, looked up): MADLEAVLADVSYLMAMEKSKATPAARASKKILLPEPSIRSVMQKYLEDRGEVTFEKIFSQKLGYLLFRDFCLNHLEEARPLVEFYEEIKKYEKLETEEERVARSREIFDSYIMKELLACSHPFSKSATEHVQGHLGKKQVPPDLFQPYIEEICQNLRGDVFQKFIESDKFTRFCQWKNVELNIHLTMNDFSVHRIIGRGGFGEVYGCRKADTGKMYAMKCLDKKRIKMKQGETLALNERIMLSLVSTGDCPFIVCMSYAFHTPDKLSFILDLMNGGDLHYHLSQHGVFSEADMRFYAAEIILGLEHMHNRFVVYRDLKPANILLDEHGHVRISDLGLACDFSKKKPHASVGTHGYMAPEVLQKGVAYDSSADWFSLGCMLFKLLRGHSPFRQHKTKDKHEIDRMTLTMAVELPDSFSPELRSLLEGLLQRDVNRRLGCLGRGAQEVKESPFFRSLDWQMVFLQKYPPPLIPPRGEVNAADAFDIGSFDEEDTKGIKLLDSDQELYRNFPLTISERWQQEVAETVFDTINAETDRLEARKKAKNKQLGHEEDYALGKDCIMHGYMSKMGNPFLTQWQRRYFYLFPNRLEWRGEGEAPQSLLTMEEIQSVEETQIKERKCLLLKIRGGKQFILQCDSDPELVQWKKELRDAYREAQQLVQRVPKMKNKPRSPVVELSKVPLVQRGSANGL
# [10] = biological target: Beta-2 adrenergic receptor (Homo sapiens) (UniProt P07550); experiment: beta2AR agonists driving receptor internalization, pilot screen, cell-based, FAP fluorogen, flow cytometry, validation set (AID 504459;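 active = percent response above 42, roughly 3 SD of non-fluorescent test compounds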;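 also: agonist-driven loss of surface beta2AR via internalization measured by FAP dye flow cytometry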); conditions: Am2.2-beta2AR cells, FAP surface receptor flow cytometry; at 10 µM; stronger effect = higher value
# Sequence of Beta-2 adrenergic receptor (Homo sapiens) (P07550 whole entry, looked up): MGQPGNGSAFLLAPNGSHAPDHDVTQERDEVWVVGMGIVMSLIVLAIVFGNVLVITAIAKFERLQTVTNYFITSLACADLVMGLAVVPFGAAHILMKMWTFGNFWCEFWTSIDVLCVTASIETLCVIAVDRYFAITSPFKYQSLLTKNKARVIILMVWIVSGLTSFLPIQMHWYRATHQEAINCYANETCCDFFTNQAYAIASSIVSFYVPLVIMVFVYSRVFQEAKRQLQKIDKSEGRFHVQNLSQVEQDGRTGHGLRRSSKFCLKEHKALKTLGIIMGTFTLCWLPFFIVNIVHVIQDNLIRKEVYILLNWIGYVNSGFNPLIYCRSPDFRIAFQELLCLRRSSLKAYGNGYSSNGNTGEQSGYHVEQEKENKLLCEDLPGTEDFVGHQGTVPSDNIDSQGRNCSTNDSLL
# [11] = biological target: AP-2 complex subunit beta (Homo sapiens) (UniProt P63010); experiment: inhibitors of arrestin peptide binding to AP2, pilot screen, biochemical, validation set, GST-AP2 beads, flow cytometry (AID 504541;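 active = inhibition above 54%, about 3 SD of non-fluorescent compounds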;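 also: AP2 carries R879A mutation and is captured from E. coli lysate; bead-bound FITC arrestin peptide fluorescence measuring arrestin peptide binding to AP2; 0% = DMSO wells and 100% = excess unlabeled arrestin peptide control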); conditions: FITC arrestin peptide, at 10 µM, stronger effect = higher value, AP2 beta2 appendage fragment, R879A mutant
# Sequence of AP-2 complex subunit beta (Homo sapiens) (P63010 whole entry, looked up, the tested form may be a part, one chain of several): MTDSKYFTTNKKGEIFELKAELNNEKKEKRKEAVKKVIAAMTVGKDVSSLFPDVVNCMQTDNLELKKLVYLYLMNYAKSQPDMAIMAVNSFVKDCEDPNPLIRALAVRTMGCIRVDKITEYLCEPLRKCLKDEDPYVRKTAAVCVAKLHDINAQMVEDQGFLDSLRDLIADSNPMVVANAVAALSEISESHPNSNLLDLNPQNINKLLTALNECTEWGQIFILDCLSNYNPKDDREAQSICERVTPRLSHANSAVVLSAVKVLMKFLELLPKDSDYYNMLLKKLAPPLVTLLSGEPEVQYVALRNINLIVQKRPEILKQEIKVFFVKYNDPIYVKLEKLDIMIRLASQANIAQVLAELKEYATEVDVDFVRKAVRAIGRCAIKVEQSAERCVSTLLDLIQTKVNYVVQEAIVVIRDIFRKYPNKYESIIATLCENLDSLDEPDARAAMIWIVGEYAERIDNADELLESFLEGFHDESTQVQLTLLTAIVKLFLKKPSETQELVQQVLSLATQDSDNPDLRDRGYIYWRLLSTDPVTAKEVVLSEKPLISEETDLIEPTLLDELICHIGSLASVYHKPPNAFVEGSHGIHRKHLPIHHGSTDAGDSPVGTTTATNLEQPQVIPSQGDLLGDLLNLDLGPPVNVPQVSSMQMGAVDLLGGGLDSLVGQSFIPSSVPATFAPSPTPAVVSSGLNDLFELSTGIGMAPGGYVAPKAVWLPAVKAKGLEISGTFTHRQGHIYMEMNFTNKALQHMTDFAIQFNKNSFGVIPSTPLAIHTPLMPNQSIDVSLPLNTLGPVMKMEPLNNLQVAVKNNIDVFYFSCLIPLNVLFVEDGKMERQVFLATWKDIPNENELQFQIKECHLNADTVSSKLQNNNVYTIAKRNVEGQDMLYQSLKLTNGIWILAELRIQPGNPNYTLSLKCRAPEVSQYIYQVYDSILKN
# [12] = yeast V-ATPase proton transport modulators, S. cerevisiae, pHLuorin, HTS validation (AID 504600; in the data active = response above about 15%;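 also: plate controls were DMSO for no effect and reference compound for full effect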); conditions: S. cerevisiae pHLuorin cytosolic pH, at 10 µM, stronger effect = higher value
# [13] = tested on: anti-desmoglein-3 scFv antibody binding to human DSG3; experiment: inhibitors of anti-DSG3 scFv binding to DSG3, pilot screen, biochemical, validation compound set, bead-based, flow cytometry (AID 588368;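 active = binding below the plate cutoff, the plate median minus 3 SD, with a reading above zero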;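 also: signal is the median channel fluorescence of bead-bound GFP antibody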); conditions: Protein G beads, DSG3-Fc, scFv-GFP binding, at 10 µM, stronger effect = lower value
# [14] = inhibitors of fungal efflux pumps CDR1, CDR2, MDR1, pilot screen, validation compound set, multiplex, phenotypic (AID 588506;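 active = efflux inhibition above 0.42, the validation set average plus 4 SD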;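 also: Nile Red retained in cells so higher fluorescence means more efflux inhibition; 0 = negative control wells and 1 = enniatin B 25 µM full block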); conditions: S. cerevisiae pump-expressing triplex, Nile Red efflux flow cytometry; at 10 µM; stronger effect = higher value; the pumps come from Candida albicans
# [15] = biological target: ATP-binding cassette sub-family B member 6 (Homo sapiens) (UniProt Q9NP58); experiment: ABCB6 transporter inhibitors, pilot screen, K562-ABCB6 cells, flow cytometry, validation set (AID 588550;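 active = inhibition above the screen-wide mean plus 3 SD, about 51%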;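 also: 0% = DMSO wells and 100% = benzethonium chloride 70 µM positive control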); conditions: K562-ABCB6 porphyrin accumulation, 1 h, at 10 µM, stronger effect = higher value
# Sequence of ATP-binding cassette sub-family B member 6 (Homo sapiens) (Q9NP58 whole entry, looked up): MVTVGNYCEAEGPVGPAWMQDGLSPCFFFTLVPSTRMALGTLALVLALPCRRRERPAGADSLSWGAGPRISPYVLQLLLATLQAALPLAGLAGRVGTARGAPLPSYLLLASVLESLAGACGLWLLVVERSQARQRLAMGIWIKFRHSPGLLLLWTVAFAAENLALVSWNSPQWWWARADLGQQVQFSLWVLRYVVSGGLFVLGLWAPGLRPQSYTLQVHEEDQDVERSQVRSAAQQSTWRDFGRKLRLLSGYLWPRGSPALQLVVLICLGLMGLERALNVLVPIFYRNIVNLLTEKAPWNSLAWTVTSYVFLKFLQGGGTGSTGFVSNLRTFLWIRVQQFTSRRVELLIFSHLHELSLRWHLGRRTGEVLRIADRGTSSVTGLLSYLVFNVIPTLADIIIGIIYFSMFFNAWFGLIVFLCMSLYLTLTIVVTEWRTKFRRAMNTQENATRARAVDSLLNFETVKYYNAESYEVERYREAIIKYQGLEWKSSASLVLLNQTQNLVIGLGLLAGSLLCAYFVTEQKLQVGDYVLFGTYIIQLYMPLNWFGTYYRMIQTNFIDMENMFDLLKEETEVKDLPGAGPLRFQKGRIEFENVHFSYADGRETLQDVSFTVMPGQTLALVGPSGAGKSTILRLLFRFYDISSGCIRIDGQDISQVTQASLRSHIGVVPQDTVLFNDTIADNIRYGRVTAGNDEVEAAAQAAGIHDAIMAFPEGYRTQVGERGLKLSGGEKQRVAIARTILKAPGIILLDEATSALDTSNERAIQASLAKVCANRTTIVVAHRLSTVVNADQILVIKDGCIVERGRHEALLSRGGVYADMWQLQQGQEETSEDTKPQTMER
# [16] = promoters of myeloid differentiation in arrested cells, primary screen, cell-based, GFP/MAC1 double positive, flow cytometry, validation set (AID 588685;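 active = differentiation response of at least 50%, scaled between solvent and reference control, from cells with both markers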;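 also: compound exposure lasts four days before antibody staining and flow analysis; 0% = DMSO wells and 100% = 5 µM fulvestrant positive control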); conditions: ER-HoxA9 marrow cells, stronger effect = higher value, normalized: vehicle 0, fulvestrant 100
Structure (SMILES),percent of DMSO control GFP [1],GFP response vs DMSO [2],percent response of DMSO control [3],GFP response vs DMSO [4],"GFP response, % of DMSO [5]",double positive events [6] [%],vesicle binding response [6],inhibition [7],superoxide response (% of plate) [8],aptamer binding inhibition [9],response [10],inhibition [11],response [12],binding (% of control) [13],efflux inhibition (fraction of control) [14],inhibition [15],differentiation response [16]
COc1ccc(-c2coc3c(CN4CCOCC4)c(O)ccc3c2=O)cc1,105% (inactive),99.7% (inactive),109% (inactive),93.7% (inactive),105% (inactive),57.5,118% (inactive),-5.11% (inactive),103% (inactive),-6% (inactive),-34.4% (inactive),55.9% (active),-2.03% (inactive),103% (inactive),0.31 (inactive),-5% (inactive),-3.11% (inactive)
CCCCNc1ccc(C(=O)OCCN(C)C)cc1,101% (inactive),109% (inactive),98.9% (inactive),103% (inactive),97.3% (inactive),63.6,212% (inactive),5.77% (inactive),106% (inactive),-1% (inactive),-12.7% (inactive),5.38% (inactive),-3.28% (inactive),101% (inactive),-0.01 (inactive),15% (inactive),19.8% (inactive)
CCOC(=O)N1CCc2[nH]c3ccc(C)cc3c2C1,95.5% (inactive),102% (inactive),103% (inactive),140% (inactive),103% (inactive),64.6,175% (inactive),-3.67% (inactive),110% (inactive),-1% (inactive),-9.79% (inactive),4.56% (inactive),14.9% (inactive),105% (inactive),0.25 (inactive),-9% (inactive),-4% (inactive)
O=C(OCCNC(=O)c1ccc2ccccc2n1)c1ccc(F)cc1,103% (inactive),110% (inactive),97.8% (inactive),87.4% (inactive),88.9% (inactive),58.4,241% (inactive),2.66% (inactive),114% (inactive),0% (inactive),4.51% (inactive),2.3% (inactive),1.13% (inactive),99.2% (inactive),-0.04 (inactive),0% (inactive),8.06% (inactive)
CCOC(=O)C(=O)N1CCN(c2ccccc2OC)CC1,97.9% (inactive),112% (inactive),98.6% (inactive),94.8% (inactive),104% (inactive),64.7,175% (inactive),-9.13% (inactive),98% (inactive),3% (inactive),3.6% (inactive),14.2% (inactive),-4.83% (inactive),102% (inactive),-0.125 (inactive),7% (inactive),-8.96% (inactive)
CC(C)=CCC/C(C)=C/CC/C(C)=C/CC/C(C)=C/CC1=C(C)C(=O)c2ccccc2C1=O,98.2% (inactive),105% (inactive),101% (inactive),121% (inactive),116% (inactive),58.9,205% (inactive),-7.08% (inactive),102% (inactive),2% (inactive),-16% (inactive),-12.1% (inactive),-1.04% (inactive),99.2% (inactive),-0.09 (inactive),-4% (inactive),-6.96% (inactive)
CCCCCC(O)c1cccc(OCc2ccc3ccccc3n2)c1 (stereo not drawn),101% (inactive),97.6% (inactive),99% (inactive),130% (inactive),109% (inactive),65.2,227% (inactive),22.7% (inactive),110% (inactive),2% (inactive),-42.6% (inactive),6.94% (inactive),1.82% (inactive),92.4% (inactive),0.04 (inactive),5% (inactive),-8.93% (inactive)
CCCCCCCC(=O)OCC(O)CO (stereo not drawn),108% (inactive),103% (inactive),97.8% (inactive),92.7% (inactive),90.3% (inactive),60.6,45.8% (inactive),0.58% (inactive),110% (inactive),3% (inactive),-8.74% (inactive),-8.36% (inactive),4.53% (inactive),98.7% (inactive),0.02 (inactive),5% (inactive),2.2% (inactive)
Cc1c(Cc2ccccc2)c(=O)oc2c(CN(C)C)c(O)c(Cl)cc12,98.2% (inactive),108% (inactive),94.2% (inactive),92.7% (inactive),98% (inactive),61.8,358% (inactive),0.58% (inactive),98.2% (inactive),3% (inactive),-3.4% (inactive),0.49% (inactive),0.93% (inactive),99.3% (inactive),-0.39 (inactive),2% (inactive),-5.62% (inactive)
